From PubChem BioAssay AID720519 (National Center for Advancing Translational Sciences (NCATS), 2013)
Results filed as inconclusive are left out. Calls of active or inactive are those of the source. Calls come from the whole dose curve; as a rule, active = well fitted activation curve with a large enough effect; inconclusive = small, poorly fitted or top-dose-only effect; inactive = flat fitted curve, though single readings scatter.

Test: qHTS for Inhibitors of Cell Surface uPA Generation: Confirmatory Assay for Cherry-picked Compounds; note: 0% is about no effect
Conditions: cell surface uPA activity generation, qHTS confirmation; series mostly up to 115 µM; inhibition: at the top concentration
Procedure, shortened: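 RAW 264.7 cells at 4000/well, incubated overnight, then treated with compounds. After 24 h at 37 C, viability was read by ATPlite luminescence. An increase in signal indicates blocked uPA-dependent LF entry.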

inhibition, inactive:
CC(=O)Nc1ccc(OS(=O)(=O)c2c(C)cc(C)cc2C)cc1 -3.5%
Cc1cc(C)c(NC(=O)Cn2nnc(C(=O)NCc3ccc4c(c3)OCO4)c2N)c(C)c1 3.61%
COc1ccc(C(=O)NCC(=O)N/N=C/c2c(C)[nH]c3ccccc23)cc1 0.686%
CCc1ccc(OCC(=O)N(Cc2cccs2)C2CCS(=O)(=O)C2)cc1 (configuration not stated) 0.364%
COc1ccc(CN2CCN(Cc3ccc(C(F)(F)F)cc3)CC2)cc1 -2.64%
COc1cc(CN2CCN(c3ncccn3)CC2)cc(OC)c1 -1.56%
COc1ccc(-c2cccc(-c3cc(=O)oc4cc(OC)c(OC)c(OC)c34)c2)cc1 -2.12%
COc1ccc2c(c1)c1nnc(SCC(=O)Nc3ccccc3F)nc1n2C -1.47%
Cc1ccc(C2=NS(=O)(=O)N(C)C(C(=O)NC3CCCC3)=C2)cc1 -1.27%
Cc1c(C(=O)N(Cc2ccccc2Cl)C2CCS(=O)(=O)C2)oc2ccccc12 (configuration not stated) -3.3%
NS(=O)(=O)c1ccc(CCNC(=O)c2ccc(Cl)s2)cc1 0.106%
C=CCn1c(SCc2ccc(C(=O)NCCO)cc2)nc2ccccc2c1=O -1.7%
Cn1cccc1Cc1nnc(SCC(=O)Nc2ccc3c(c2)OCCO3)n1-c1ccc(F)cc1 -1.98%
COc1cc(F)ccc1S(=O)(=O)n1c(C)nc2ccccc21 5.83%
COc1ccc(NC(=O)c2cccnc2N2CCOCC2)cc1 0.0181%
CC(/C=C1\SC(=S)N(CCCC(=O)Nc2ccc(C(=O)O)cc2)C1=O)=C\c1ccccc1 -2.46%
CC1(NC(=O)CSc2nnc(-c3c[nH]c4ccccc34)n2C2CC2)CCS(=O)(=O)C1 (configuration not stated) 1.13%
